Targets with a hit are over-represented here; the source holds about 8,800 in all. About 0.5% of all pairs of compound and target were hits.
Tests used:
Test in all cases: log2 fold change, soluble protein after heating vs DMSO (PISA); higher = thermal stabilisation; K562 lysate, 10 uM; active = over 0.2 and 3.5 SD of the protein, either way, in both replicates (recomputed)
erlotinib = compound: C#Cc1cccc(Nc2ncnc3cc(OCCOC)c(OCCOC)cc23)c1 [erlotinib]
In short: (§1)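 Quantification was by TMTpro 16plex LC-MS/MS with equalised channel sums, applied to the supernatant after 21,000xg for 90 min. Samples were crude K562 extract at 1 mg/mL protein in PBS pH 7.4 with 1 mM MgCl2, treated with 10 μM compound for 30 min, heated for 3 min across 48°C-58°C, pooled and brought to 0.5% NP-40 at 4°C. Values are log-two fold changes in thermal stability relative to solvent controls, from duplicates.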

[1] = compound: C/C(=N\NC(=O)C1=CC(=CC=C1)S(=O)(=O)N2CCOCC2)/C3=C(C=CC(=C3)Cl)O
In short: as §1

[2] = compound: C1=CC(=CC=C1C2=NC3=C(N2)C=C(C=C3)C(=O)N)OC4=CC=C(C=C4)Cl
In short: as §1

[3] = compound: C1=CC2=C(C=CC(=C2)/C=C\3/C(=O)NC(=NCC4=CC=CS4)S3)N=C1
In short: as §1

[4] = compound: C1=CC2=NC=CN=C2C=C1/C=C/3\C(=O)NC(=O)S3
In short: as §1

[5] = compound: C1=CC=C(C=C1)C2=NC(=C(N2)C3=CC=NC=C3)C4=CC(=C(C=C4)Cl)O
In short: as §1

[6] = compound: C1=CC=C2C(=C1)C3=NNC4=CC=CC(=C43)C2=O
In short: as §1

[7] = compound: C1CCN(C1)C(=O)NC2=CC=CC(=C2)NC3=NC=C(C(=N3)NCCC4=CN=CN4)Br
In short: as §1

[8] = compound: C1CN(CCC1(CC2=CC=C(C=C2)Cl)N)C3=NC=NC4=C3C=CN4
In short: as §1

IRAK-1-4 Inhibitor I = compound: C1COCCN1CCN2C3=CC=CC=C3N=C2NC(=O)C4=CC(=CC=C4)[N+](=O)[O-] [IRAK-1-4 Inhibitor I]
In short: as §1

ibrutinib = compound: C=CC(=O)N1CCC[C@@H](n2nc(-c3ccc(Oc4ccccc4)cc3)c3c(N)ncnc32)C1 [ibrutinib]
In short: as §1

ralimetinib = compound: CC(C)(C)Cn1c(N)nc2ccc(-c3[nH]c(C(C)(C)C)nc3-c3ccc(F)cc3)nc21 [ralimetinib]
In short: as §1

[9] = compound: CC(C)(O)CC(=O)NCCn1ccc2ncnc(Nc3ccc(Oc4cccc(C(F)(F)F)c4)c(Cl)c3)c21
In short: as §1

[10] = compound: CC(C)C1=C2N=C(C=C(N2N=C1)NCC3=CC=CC=C3)NCCCCCCN
In short: as §1

[11] = compound: CC1=C(C(CC(=O)N1)C2=CC=C(C=C2)C(F)(F)F)C(=O)NC3=C(C=C4C(=C3)C=NN4)F
In short: as §1

[12] = compound: CC1=C(C2=C(C=C1)C(=O)C3=CC=CC=C3N2CCCN)C
In short: as §1

[13] = compound: CC1=C(C=C(C=C1)NC(=O)C2=CC(=CC=C2)C(C)(C)C#N)NC3=CC4=C(C=C3)N=CN(C4=O)C
In short: as §1

[14] = compound: CC1=C(C=C(C=C1)NC(=O)C2=CC(=CC=C2)N(C)C)NC(=O)C3=CC=C(C=C3)O
In short: as §1

[15] = compound: CC(=O)c1cnc2ccc(-c3cc(Cl)c(O)c(Cl)c3)nc2c1N[C@H]1CC[C@H](CN(C)C)CC1
In short: as §1

[16] = compound: CC1=CC=C(C=C1)SC2=C3C=C(SC3=CN=C2)C(=O)N
In short: as §1

Measured: log2 fold change

VHL (UniProt P40337)
Sequence of UniProt P40337 (P40337 whole entry, looked up): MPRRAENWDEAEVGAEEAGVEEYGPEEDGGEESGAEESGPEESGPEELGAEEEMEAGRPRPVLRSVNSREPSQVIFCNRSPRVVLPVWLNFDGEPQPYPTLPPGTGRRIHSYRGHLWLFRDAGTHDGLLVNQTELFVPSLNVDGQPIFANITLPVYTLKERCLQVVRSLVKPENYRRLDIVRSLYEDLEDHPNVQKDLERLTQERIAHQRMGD
inactive: erlotinib 0.088 | [1] 0.034 | [2] -0.016 | [3] 0.059 | [4] 0.032 | [5] -0.09 | [6] -0.003 | [7] -0.007 | [8] -0.107 | IRAK-1-4 Inhibitor I 0.02 | ibrutinib 0.033 | ralimetinib 0.09 | [9] -0.027 | [10] 0.06 | [11] -0.045 | [12] -0.109 | [13] -0.013 | [14] 0.024

URGCP (UniProt Q8TCY9)
active: [9] -0.515
inactive: [1] -0.024 | [3] -0.075 | [4] -0.01 | [5] -0.038 | [6] 0.051 | IRAK-1-4 Inhibitor I 0.022 | ibrutinib 0.081 | ralimetinib -0.07 | [11] -0.05 | [12] 0.008 | [14] -0.042

WSB1 (UniProt Q9Y6I7)
Sequence of UniProt Q9Y6I7 (Q9Y6I7 whole entry, looked up): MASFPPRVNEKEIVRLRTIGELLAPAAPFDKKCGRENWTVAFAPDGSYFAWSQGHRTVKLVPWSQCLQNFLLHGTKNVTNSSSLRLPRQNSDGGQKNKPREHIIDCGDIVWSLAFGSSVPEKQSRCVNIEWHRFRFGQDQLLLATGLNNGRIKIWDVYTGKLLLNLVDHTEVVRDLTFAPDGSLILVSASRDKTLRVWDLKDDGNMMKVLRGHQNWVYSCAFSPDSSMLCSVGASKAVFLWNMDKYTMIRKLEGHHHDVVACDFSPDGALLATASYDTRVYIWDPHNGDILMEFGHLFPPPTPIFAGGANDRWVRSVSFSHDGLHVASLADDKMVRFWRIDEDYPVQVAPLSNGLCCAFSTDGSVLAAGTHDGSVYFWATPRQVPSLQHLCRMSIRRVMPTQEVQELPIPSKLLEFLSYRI
inactive: [5] 0.037 | IRAK-1-4 Inhibitor I -0.093 | ralimetinib 0.08 | [9] -0.006 | [12] -0.037 | [14] -0.028

YBEY (UniProt P58557)
Sequence of UniProt P58557 (P58557 whole entry, looked up): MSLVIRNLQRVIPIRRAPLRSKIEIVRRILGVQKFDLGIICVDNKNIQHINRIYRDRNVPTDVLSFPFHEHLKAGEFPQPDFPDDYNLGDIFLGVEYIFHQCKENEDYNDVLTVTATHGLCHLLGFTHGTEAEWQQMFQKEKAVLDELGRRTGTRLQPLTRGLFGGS
inactive: erlotinib 0.101 | [1] -0.164 | [2] 0.009 | [3] -0.039 | [6] -0.031 | [7] -0.011 | [8] 0.111 | [10] 0.016 | [12] -0.029

ZDHHC17 (UniProt Q8IUH5)
inactive: [1] 0.197 | [3] 0.011 | [5] -0.082 | [6] -0.247 | [7] -0.066 | [8] -0.027 | IRAK-1-4 Inhibitor I 0.205 | [15] -0.063 | ralimetinib 0.077 | [9] 0.047 | [11] -0.001 | [12] 0.161 | [13] -0.171 | [14] -0.067 | [16] -0.032

ZNF644 (UniProt Q9H582)
inactive: erlotinib 0.192 | [1] -0.085 | [2] 0.071 | [3] 0.075 | [4] 0.066 | [5] -0.115 | [6] -0.04 | [7] 0.036 | [8] -0.037 | IRAK-1-4 Inhibitor I 0.035 | ibrutinib 0.07 | ralimetinib -0.023 | [9] 0.052 | [10] 0.038 | [11] -0.061 | [12] 0.042 | [13] -0.005 | [14] -0.02

ZFYVE19 isoform 3 (UniProt Q96K21)
Sequence of UniProt Q96K21 (Q96K21 whole entry, looked up): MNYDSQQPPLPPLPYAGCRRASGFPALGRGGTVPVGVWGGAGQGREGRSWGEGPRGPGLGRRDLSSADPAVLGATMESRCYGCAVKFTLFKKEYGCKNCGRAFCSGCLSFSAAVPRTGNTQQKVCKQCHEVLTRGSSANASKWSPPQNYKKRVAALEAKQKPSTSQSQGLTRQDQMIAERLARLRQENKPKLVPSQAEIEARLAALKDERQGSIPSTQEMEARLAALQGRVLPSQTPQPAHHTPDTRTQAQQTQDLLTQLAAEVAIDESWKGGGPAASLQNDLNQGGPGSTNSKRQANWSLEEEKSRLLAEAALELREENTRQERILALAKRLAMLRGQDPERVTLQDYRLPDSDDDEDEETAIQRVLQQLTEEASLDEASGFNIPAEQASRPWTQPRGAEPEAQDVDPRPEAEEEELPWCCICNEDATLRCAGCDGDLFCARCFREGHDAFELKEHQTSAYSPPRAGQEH
inactive: [4] 0.038 | ibrutinib 0.085 | [15] -0.084 | [16] 0.047

USP8 (UniProt P40818)
Sequence of UniProt P40818 (P40818 whole entry, looked up): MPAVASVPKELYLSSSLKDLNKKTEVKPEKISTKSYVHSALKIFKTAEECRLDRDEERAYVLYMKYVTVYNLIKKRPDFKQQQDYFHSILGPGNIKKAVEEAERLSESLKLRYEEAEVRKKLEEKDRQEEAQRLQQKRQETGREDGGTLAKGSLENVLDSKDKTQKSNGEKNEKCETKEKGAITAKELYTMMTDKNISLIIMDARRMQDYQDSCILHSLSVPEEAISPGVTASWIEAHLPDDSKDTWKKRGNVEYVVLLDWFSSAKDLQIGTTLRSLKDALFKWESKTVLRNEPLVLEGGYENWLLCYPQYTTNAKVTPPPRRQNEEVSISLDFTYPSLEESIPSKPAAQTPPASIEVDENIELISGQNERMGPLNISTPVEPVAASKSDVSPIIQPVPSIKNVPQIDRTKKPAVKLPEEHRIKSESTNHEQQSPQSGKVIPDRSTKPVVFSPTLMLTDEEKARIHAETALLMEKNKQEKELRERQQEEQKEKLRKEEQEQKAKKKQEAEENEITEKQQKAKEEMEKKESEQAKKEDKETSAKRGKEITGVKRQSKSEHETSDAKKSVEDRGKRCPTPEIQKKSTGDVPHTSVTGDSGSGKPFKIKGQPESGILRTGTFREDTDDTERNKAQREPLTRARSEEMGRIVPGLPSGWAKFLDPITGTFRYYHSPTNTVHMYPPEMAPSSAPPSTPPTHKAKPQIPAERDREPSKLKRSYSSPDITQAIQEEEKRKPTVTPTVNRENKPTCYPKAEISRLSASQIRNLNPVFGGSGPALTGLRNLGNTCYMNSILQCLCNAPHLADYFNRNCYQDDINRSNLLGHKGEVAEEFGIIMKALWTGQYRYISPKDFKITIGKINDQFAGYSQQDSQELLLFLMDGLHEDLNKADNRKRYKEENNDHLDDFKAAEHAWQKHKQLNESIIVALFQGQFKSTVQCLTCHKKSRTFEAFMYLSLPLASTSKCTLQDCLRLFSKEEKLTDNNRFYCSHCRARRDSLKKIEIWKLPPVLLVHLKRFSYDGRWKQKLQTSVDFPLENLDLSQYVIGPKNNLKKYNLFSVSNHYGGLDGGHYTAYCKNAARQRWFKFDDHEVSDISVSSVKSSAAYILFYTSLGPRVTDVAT
inactive: erlotinib -0.011 | [1] -0.034 | [2] 0.026 | [3] -0.004 | [4] -0.034 | [5] 0.014 | [6] -0.028 | [7] -0.014 | [8] 0.006 | IRAK-1-4 Inhibitor I -0.019 | ibrutinib 0.048 | [15] -0.009 | ralimetinib 0 | [9] -0.014 | [10] 0.015 | [11] 0.004 | [12] -0.007 | [13] -0.001 | [14] 0.018 | [16] 0.009

USP22 (UniProt Q9UPT9)
inactive: erlotinib 0.072 | [1] 0.019 | [2] -0.025 | [3] 0.048 | [4] -0.022 | [5] -0.003 | [6] -0.013 | [7] -0.021 | [8] 0.004 | IRAK-1-4 Inhibitor I -0.005 | ibrutinib -0.031 | ralimetinib 0.023 | [9] 0.006 | [10] 0.027 | [11] -0.057 | [12] -0.034 | [13] 0.065 | [14] 0.056

ULK3 isoform 4 (UniProt Q6PHR2)
inactive: erlotinib 0.156 | [1] 0.149 | [2] -0.008 | [3] -0.151 | [4] -0.053 | [6] 0.177 | [7] 0.179 | [8] 0.01 | ibrutinib -0.08 | [15] -0.024 | [10] -0.091 | [12] -0.06 | [13] 0.094 | [16] 0.08

WIPI2 isoform 6 (UniProt Q9Y4P8)
inactive: [4] 0.079 | ibrutinib -0.021

WIPI1 (UniProt Q5MNZ9)
inactive: erlotinib -0.025 | [2] -0.006 | [4] -0.016 | [5] -0.027 | [7] 0.035 | [8] -0.013 | IRAK-1-4 Inhibitor I -0.007 | ibrutinib 0.098 | [15] -0.062 | ralimetinib 0.002 | [9] 0.019 | [10] -0.008 | [11] 0.1 | [12] -0.023 | [13] -0.005 | [14] -0.009 | [16] -0.033

ZNF845 (UniProt Q96IR2)
inactive: erlotinib -0.033 | [1] -0.145 | [2] 0.102 | [3] 0.02 | [4] -0.09 | [5] 0.047 | [6] -0.123 | IRAK-1-4 Inhibitor I -0.044 | ibrutinib 0.087 | [15] -0.039 | ralimetinib 0.093 | [9] 0 | [10] -0.061 | [11] -0.047 | [12] 0.072 | [13] 0.005 | [14] -0.012 | [16] -0.109

ZNF652 (UniProt Q9Y2D9)
inactive: [13] 0.042

ZNF281 (UniProt Q9Y2X9)
Sequence of UniProt Q9Y2X9 (Q9Y2X9 whole entry, looked up): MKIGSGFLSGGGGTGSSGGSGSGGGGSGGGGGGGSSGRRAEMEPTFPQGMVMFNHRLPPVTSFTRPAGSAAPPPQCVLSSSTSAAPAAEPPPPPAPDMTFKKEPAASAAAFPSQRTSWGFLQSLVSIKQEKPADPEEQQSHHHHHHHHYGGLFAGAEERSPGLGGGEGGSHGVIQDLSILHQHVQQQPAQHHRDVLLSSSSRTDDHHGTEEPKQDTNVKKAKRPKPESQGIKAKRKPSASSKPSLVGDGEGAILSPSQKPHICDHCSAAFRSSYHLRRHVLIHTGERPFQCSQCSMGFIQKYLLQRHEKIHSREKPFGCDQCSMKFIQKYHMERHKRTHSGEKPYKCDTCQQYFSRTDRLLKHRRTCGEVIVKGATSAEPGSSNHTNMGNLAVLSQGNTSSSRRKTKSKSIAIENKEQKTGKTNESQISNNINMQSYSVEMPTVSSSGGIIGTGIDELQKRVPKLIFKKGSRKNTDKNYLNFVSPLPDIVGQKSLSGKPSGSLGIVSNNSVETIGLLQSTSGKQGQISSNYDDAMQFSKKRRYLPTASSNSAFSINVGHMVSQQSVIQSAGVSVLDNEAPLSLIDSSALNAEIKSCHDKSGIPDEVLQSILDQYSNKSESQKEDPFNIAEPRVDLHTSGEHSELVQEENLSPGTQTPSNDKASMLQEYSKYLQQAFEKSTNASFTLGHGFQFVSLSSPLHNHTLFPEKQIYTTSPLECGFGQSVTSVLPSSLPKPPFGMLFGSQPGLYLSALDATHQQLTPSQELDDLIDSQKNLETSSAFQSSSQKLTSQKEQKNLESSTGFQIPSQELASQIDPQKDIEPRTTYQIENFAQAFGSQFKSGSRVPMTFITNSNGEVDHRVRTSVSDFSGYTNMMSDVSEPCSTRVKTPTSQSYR
inactive: erlotinib -0.191 | [2] -0.106 | [5] 0.006 | IRAK-1-4 Inhibitor I 0.069 | ralimetinib -0.055 | [9] 0.081 | [10] 0.039 | [12] -0.008 | [13] -0.081 | [14] -0.041

ZKSCAN8 (UniProt Q15776)
active: [15] 0.514
inactive: erlotinib -0.005 | [1] -0.418 | [2] -0.148 | [3] 0.004 | [5] -0.001 | [6] -0.04 | [7] 0.031 | [8] 0.006 | IRAK-1-4 Inhibitor I 0.077 | ralimetinib -0.021 | [9] -0.002 | [10] 0.229 | [11] 0.098 | [12] 0.008 | [13] -0.008 | [14] 0.04 | [16] -0.054

WAS (UniProt P42768)
Sequence of UniProt P42768 (P42768 whole entry, looked up): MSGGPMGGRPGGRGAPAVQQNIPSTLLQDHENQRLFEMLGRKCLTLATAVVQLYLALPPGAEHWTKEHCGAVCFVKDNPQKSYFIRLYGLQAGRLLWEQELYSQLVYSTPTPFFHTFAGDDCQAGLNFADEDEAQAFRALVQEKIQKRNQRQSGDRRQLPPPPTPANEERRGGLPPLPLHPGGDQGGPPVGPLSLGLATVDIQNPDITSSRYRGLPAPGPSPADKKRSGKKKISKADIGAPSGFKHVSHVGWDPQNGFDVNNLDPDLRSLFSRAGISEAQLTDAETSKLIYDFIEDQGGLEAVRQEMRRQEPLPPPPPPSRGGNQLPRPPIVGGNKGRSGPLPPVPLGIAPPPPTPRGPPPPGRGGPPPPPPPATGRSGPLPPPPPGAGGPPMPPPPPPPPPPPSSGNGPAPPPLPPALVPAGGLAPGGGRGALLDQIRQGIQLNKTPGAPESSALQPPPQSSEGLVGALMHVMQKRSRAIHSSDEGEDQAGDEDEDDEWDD
inactive: erlotinib 0.023 | [2] 0.074 | [4] -0.149 | [7] 0.007 | [8] 0.026 | ibrutinib -0.06 | [10] -0.01 | [11] 0.071 | [12] 0.143

ZSCAN26 (UniProt Q16670)
inactive: [13] 0.007

VPS72 (UniProt Q15906)
inactive: erlotinib 0.056 | [1] -0.036 | [2] 0.046 | [3] -0.057 | [5] -0.04 | [6] 0.052 | [7] 0.024 | [8] 0.059 | IRAK-1-4 Inhibitor I -0.008 | [15] 0.016 | ralimetinib 0.046 | [9] -0.06 | [10] -0.028 | [11] -0.098 | [12] 0.005 | [13] 0 | [14] -0.01 | [16] -0.038

ZBTB40 (UniProt Q9NUA8)
Sequence of UniProt Q9NUA8 (Q9NUA8 whole entry, looked up): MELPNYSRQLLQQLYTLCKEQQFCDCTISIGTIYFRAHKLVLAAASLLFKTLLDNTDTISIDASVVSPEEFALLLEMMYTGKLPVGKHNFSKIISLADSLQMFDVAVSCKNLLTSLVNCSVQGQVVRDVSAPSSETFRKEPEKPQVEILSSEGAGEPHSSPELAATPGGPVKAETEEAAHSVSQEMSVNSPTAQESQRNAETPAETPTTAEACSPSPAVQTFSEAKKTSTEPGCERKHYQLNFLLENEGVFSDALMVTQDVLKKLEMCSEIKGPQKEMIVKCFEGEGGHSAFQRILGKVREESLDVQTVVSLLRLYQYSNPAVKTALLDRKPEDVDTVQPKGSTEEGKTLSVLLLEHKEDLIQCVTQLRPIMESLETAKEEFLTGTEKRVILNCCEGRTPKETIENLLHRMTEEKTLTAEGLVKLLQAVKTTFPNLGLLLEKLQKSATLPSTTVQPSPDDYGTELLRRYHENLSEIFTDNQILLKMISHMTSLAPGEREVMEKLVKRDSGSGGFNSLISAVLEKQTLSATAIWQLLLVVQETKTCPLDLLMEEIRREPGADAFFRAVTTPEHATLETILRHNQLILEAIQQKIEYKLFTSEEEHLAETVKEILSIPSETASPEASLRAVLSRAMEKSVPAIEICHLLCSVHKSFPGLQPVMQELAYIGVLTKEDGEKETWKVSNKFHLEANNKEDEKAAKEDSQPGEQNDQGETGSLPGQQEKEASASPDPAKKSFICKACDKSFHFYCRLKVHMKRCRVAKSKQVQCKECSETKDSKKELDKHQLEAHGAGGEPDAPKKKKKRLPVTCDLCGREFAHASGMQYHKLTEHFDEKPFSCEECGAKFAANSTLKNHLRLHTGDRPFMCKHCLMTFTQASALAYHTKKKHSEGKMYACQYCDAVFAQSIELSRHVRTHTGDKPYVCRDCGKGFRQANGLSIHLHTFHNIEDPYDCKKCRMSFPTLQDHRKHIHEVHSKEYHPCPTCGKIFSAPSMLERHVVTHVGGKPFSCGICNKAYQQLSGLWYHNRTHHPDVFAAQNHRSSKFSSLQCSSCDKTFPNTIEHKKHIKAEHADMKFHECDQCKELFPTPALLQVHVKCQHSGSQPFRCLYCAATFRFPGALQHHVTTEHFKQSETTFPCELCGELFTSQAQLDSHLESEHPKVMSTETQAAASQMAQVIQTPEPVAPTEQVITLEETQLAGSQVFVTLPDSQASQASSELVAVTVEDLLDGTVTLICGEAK
inactive: erlotinib -0.044 | [1] -0.019 | [2] -0.014 | [3] -0.075 | [5] -0.045 | [6] -0.017 | IRAK-1-4 Inhibitor I -0.048 | [15] 0.035 | ralimetinib 0.096 | [9] -0.012 | [10] 0.057 | [11] 0.081 | [12] -0.042 | [13] 0.009 | [14] -0.007 | [16] -0.044

UNKL (UniProt E9PDK2)
inactive: [1] -0.088 | [3] 0.166 | [4] 0.061 | [6] -0.122 | [7] 0.155 | [8] 0.156 | ibrutinib -0.191 | [12] -0.086 | [13] 0.025

ZSCAN21 (UniProt Q9Y5A6)
inactive: [7] -0.022 | [8] 0.037

XPOT (UniProt F5GYW6)
inactive: [15] -0.027 | [16] 0.041

VASN (UniProt Q6EMK4)
inactive: [2] 0.071 | [5] -0.191 | [7] -0.277 | [8] -0.01 | IRAK-1-4 Inhibitor I 0.222 | ralimetinib 0.332 | [9] 0.172 | [10] -0.004 | [12] -0.255 | [14] -0.295
active: erlotinib -0.644
